The source of these data is PubChem BioAssay (Tox21).

Records with an inconclusive call do not appear. More than one record can exist for a structure, and the calls need not agree. Calls of active or inactive are those of the source. Unless noted, calls follow the shape of the dose curve; as a rule, active = well fitted curve in the direction sought with a large enough effect in the repeat runs; inconclusive = weak or mixed curves; inactive = no such curve, though single readings can be large; an effect the other way counts as inactive or inconclusive.

Assay [1] can be described thus: qHTS assay to identify small molecule agonists of the sonic hedgehog signaling (Shh) pathway (AID 1259368; calls by dose curve;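 also: NIH/3T3-derived 3T3Gli1-Luc cells carrying a stable Gli1-driven firefly luciferase reporter; series mostly up to about 92 µM; nearly all actives have a fitted effect of over 15% in size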). The procedure, abridged: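 Stable NIH/3T3 Gli1-Luc reporter clone; 24 hr cpd exposure after a 4 hr settling period; luminescence endpoint.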
Background: qHTS replaces the single test concentration by a dilution series.

Assay [2] can be described thus: qHTS assay to identify small molecule antagonists of the sonic hedgehog signaling (Shh) pathway (AID 1259369; calls by dose curve; also: nearly all actives have a fitted effect of over 45% in size). An outline of the steps:
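Gli1 transcriptional reporter (firefly Luc) in NIH/3T3 background, conditioned-medium activated. 24hr exposure, luminescence endpoint.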

Assay [3] concerns the target Estrogen receptor beta (Homo sapiens) (UniProt Q92731). Put plainly: qHTS assay to identify small molecule agonists of the estrogen receptor beta (ER-beta) signaling pathway (AID 1259377; active = well fitted activation curve with a large enough effect in the signal ratio in the repeat runs, not every such curve was filed as active; the % refers to the signal ratio; also: potency is read from the fitted curve at half-maximal effect). The procedure, abridged: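 Screening used GripTite ER-beta-UAS-bla cells held in 2% charcoal-stripped FBS medium. After overnight (16 hr) compound incubation at 37C, beta-lactamase activity was detected with a FRET substrate by fluorescence.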

For assay [4] the target is unchanged. The assay is described as follows: qHTS assay to identify small molecule antagonists of the estrogen receptor beta (ER-beta) signaling pathway (AID 1259378; active = well fitted inhibition curve with a large enough effect in the signal ratio in the repeat runs, not every such curve was filed as active; the % refers to the signal ratio). An outline of the steps: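 ER-beta-UAS-bla HEK293T cells in 2% charcoal-stripped FBS medium treated with compound plus 1nM final 17-beta-estradiol for 16 hr at 37C. Beta-lactamase reporter read by FRET substrate fluorescence after 2 hours at room temperature.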

A short description of assay [5]: qHTS assay to identify small molecule agonists of the androgen receptor (AR) signaling pathway in the presence of an antagonist - cell viability counter screen (AID 1259379). Also: nearly all actives have a fitted effect of over 25% in size. Also: potency is read from the fitted curve at half-maximal effect. The procedure, abridged: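 Counter screen for cell viability run in parallel with the AR agonist-mode luciferase assay. MDA-kb2 cells were co-treated with nilutamide (3.0uM final) and compounds, then incubated 16 hr at 37C, and CellTiter-Fluor fluorescence was measured.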

Assay [6] is described as follows: qHTS assay to identify small molecule agonists of the estrogen receptor beta (ER-beta) signaling pathway - cell viability counter screen (AID 1259380). Also: nearly all actives have a fitted effect of over 30% in size. The procedure, abridged:
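In this qHTS counter screen, HEK293T cells carrying an ER-beta/UAS beta-lactamase reporter, grown in 2% charcoal-stripped FBS, received compound for 16 hr; ATP-based CellTiter-Glo luminescence was then read after 30 min at room temperature.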

Assay [7] is described as follows: qHTS assay to identify small molecule antagonists of the estrogen receptor beta (ER-beta) signaling pathway - cell viability counter screen (AID 1259382). Also: series mostly up to about 92 µM; nearly all actives have a fitted effect of over 55% in size. An outline of the steps:
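HEK293T ER-beta-UAS-bla, 2% charcoal-stripped FBS; compounds + 1nM E2 16 hr 37C; CellTiter-Glo luminescence, 30 min RT.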

Assay [8] in a line: qHTS assay to identify small molecule agonists or antagonists of the thyroid stimulating hormone receptor (TSHR) signaling pathway - wild type cell line counter screen (AID 1259384; calls by dose curve). The procedure, abridged: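 Wild-type Hek293 cells, 800/well, 18 h at 37C, then compound with Ro20-1724 for 30 min RT. cAMP by HTRF (cAMP-d2/anti-cAMP cryptate), 1 h RT, fluorescence read. 15 concentrations, triplicates.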

Assay [9] deals with Thyrotropin receptor (Homo sapiens) (UniProt P16473). Put plainly: qHTS assay to identify small molecule antagonists of the thyroid stimulating hormone receptor (TSHR) signaling pathway (AID 1259385; calls by dose curve; also: nearly all actives have a fitted effect of over 20% in size). The procedure, abridged: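 TSHR-HEK293 cells (800/well) plated 18 h, then compounds with Ro20-1724 and TSH at 1.5 ng/mL final, 30 min at room temperature. cAMP quantified by HTRF (cAMP-d2/anti-cAMP-cryptate, 1 h); 15 concentrations in triplicate.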
Thyrotropin receptor (Homo sapiens), sequence (P16473 whole entry, looked up): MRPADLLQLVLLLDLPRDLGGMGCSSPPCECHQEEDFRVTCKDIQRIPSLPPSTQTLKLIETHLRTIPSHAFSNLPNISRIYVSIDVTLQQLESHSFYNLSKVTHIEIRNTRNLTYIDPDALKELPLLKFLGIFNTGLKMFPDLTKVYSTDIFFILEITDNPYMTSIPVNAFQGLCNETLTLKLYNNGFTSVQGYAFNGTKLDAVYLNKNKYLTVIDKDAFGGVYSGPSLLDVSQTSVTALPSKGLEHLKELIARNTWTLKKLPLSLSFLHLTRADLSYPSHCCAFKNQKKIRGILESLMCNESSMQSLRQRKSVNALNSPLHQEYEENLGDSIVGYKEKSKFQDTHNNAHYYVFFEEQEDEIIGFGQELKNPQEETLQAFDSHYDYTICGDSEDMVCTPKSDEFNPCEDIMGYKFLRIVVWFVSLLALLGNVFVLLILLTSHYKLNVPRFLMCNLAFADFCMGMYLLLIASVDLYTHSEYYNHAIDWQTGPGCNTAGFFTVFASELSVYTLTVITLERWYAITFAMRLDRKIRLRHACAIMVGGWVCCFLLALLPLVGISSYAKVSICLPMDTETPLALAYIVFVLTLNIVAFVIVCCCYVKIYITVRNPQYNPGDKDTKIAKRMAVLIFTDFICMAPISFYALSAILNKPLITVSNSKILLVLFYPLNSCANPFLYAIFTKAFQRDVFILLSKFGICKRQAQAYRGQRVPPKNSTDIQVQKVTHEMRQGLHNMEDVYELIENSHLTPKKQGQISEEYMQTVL

A short description of assay [10]: qHTS assay to identify small molecule agonists of the estrogen receptor alpha (ER-alpha) signaling pathway in the presence of an antagonist - cell viability counter screen (AID 1259386).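 Also: cells exposed to compounds for 22 h at 37 °C before the viability read; nearly all actives have a fitted effect of over 30% in size.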 Also: potency is read from the fitted curve at half-maximal effect. An outline of the steps:
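Steps: 5-day stripped-FBS culture; seed and incubate 24hr; add ICI-182,780 (10.0nM final); pin 15-point compound titration; incubate 22hr at 37C; add CellTiter-Fluor at 21hr; read fluorescence.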

For assay [11], the target named is Progesterone receptor (Homo sapiens) (UniProt P06401). Put plainly: qHTS assay to identify small molecule agonists of the progesterone receptor (PR) signaling pathway (AID 1346784; calls by dose curve; also: nearly all actives have a fitted effect of over 30% in size). The procedure, abridged: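 Seed PR-UAS-bla HEK 293T cells (2% charcoal-stripped FBS), incubate 6 hr at 37C; add compounds in DMSO, 16 hr at 37C; add LiveBLAzer B/G substrate, 2 hr RT; read fluorescence intensity.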
Progesterone receptor (Homo sapiens), sequence (P06401 whole entry, looked up): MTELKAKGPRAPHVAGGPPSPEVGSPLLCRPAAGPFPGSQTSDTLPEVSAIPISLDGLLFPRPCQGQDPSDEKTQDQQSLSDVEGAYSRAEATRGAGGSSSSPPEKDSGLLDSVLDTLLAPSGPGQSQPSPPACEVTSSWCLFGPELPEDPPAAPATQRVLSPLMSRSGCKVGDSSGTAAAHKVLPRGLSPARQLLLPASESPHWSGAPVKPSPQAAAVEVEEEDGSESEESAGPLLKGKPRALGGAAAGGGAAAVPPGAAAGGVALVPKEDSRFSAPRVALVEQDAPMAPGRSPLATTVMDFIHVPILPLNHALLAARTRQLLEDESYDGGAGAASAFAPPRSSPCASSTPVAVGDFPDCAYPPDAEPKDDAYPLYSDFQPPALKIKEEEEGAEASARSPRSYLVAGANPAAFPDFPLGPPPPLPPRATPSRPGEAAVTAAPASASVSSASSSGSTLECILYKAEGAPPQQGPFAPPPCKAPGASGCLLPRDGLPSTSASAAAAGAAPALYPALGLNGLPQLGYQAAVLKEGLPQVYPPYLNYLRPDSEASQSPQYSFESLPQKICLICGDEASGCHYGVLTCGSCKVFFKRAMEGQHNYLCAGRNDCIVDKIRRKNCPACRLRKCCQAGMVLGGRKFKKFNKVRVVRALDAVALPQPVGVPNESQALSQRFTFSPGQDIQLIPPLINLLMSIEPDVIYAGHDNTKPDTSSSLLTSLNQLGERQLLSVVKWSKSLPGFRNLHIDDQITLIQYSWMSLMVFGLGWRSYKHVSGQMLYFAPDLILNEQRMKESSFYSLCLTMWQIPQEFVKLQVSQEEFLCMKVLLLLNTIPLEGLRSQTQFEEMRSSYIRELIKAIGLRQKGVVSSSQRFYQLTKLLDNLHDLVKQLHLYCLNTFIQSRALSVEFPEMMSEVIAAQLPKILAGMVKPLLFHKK

For assay [12] the target is unchanged. Put plainly: qHTS assay to identify small molecule antagonists of the progesterone receptor (PR) signaling pathway (AID 1346795; active = well fitted inhibition curve with a large enough effect in the signal ratio in the repeat runs, not every such curve was filed as active; the % refers to the signal ratio). An outline of the steps:
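Screening used a GripTite HEK293T line with PR-responsive UAS-beta-lactamase. Cells were challenged with compound in the presence of 1 nM R5020 final for 16 hr at 37C; B/G FRET substrate, 2 hr room temperature, fluorescence.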

A short description of assay [13]: qHTS assay to identify small molecule antagonists of the progesterone receptor (PR) signaling pathway - cell viability counter screen (AID 1346798). Also: series mostly up to about 92 µM; nearly all actives have a fitted effect of over 50% in size. An outline of the steps: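 Measures cytotoxicity in parallel with the PR antagonist reporter read: HEK293T PR-UAS-bla cells get compound and R5020 for 16 hr, and remaining viable cells are quantified by CellTiter-Glo luminescence.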

The nature of assay [14]: qHTS assay to identify small molecule agonists of the progesterone receptor (PR) signaling pathway - cell viability counter screen (AID 1346799; calls by dose curve; also: nearly all actives have a fitted effect of over 45% in size). An outline of the steps: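 Using the same plates as the PR reporter screen, HEK293T PR-UAS-bla cells received compounds for 16 hr at 37C and were then lysed with CellTiter-Glo; luminescence was read 30 min later at room temperature.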

Assay [15] can be described thus: qHTS assay to identify small molecule antagonists of the TGF-beta/Smad signaling pathway - cell viability counter screen (AID 1346824). Also: nearly all actives have a fitted effect of over 50% in size. The procedure, abridged:
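SBE-bla HEK 293T cells, incubated overnight, then compound plus 0.25 ng/mL TGF-beta1 (stock added) for 5 hr at 37 C. Viability was read in the same wells by CellTiter-Glo luminescence after 30 min at room temperature.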

The nature of assay [16]: qHTS assay to identify small molecule agonists of the TGF-beta/Smad signaling pathway - cell viability counter screen (AID 1346829). Also: top concentration of the series differs between compounds; nearly all actives have a fitted effect of over 45% in size. An outline of the steps: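 Cytotoxicity counter screen: CellTiter-Glo luminescence (30 min, room temperature) measured in the SBE-bla HEK 293T reporter wells after 5 hr compound treatment at 37 C and the 2 hr substrate step.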
Assay [17] is described as follows: qHTS assay to identify small molecule agonists of the TGF-beta/Smad signaling pathway (AID 1346859; active = well fitted activation curve with a large enough effect in the signal ratio in the repeat runs, not every such curve was filed as active; the % refers to the signal ratio; also: series mostly up to about 77 µM). An outline of the steps:
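Beta-lactamase reporter activity downstream of Smad binding elements was measured in stably transfected HEK 293T cells; compounds were incubated for 5 hr, substrate for 2 hr at room temperature.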

In assay [18] the target is Thyrotropin-releasing hormone receptor (Homo sapiens) (UniProt P34981). Put plainly: qHTS assay to identify small molecule antagonists of the thyrotropin-releasing hormone receptor (TRHR) signaling pathway (AID 1346877; active = well fitted inhibition curve with a large enough effect in the repeat runs, not every such curve was filed as active; also: series mostly up to about 51 µM). An outline of the steps: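 Human TRHR in HEK293 cells; inhibition of the intracellular calcium rise triggered by 1 nM TRH was followed by fluorescence over 3 min. Compounds were run at 15 concentrations, three replicates each.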
Thyrotropin-releasing hormone receptor (Homo sapiens), sequence (P34981 whole entry, looked up): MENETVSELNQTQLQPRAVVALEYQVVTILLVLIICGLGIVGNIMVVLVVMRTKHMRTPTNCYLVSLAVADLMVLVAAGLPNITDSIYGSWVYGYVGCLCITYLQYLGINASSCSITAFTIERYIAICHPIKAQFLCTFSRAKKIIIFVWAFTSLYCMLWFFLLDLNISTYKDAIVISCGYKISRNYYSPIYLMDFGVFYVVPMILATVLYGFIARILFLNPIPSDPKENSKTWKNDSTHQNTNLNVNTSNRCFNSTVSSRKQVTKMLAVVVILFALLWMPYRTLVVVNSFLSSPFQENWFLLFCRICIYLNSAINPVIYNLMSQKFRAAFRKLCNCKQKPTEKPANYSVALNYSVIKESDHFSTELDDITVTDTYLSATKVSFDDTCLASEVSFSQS

In assay [19] the target is Estrogen receptor (Homo sapiens) (UniProt P03372). Put plainly: qHTS assay to identify small molecule agonists of the estrogen receptor alpha (ER-alpha) signaling pathway in the presence of an antagonist (AID 1259383; calls by dose curve; also: nearly all actives have a fitted effect of over 15% in size; also: potency is read from the fitted curve at half-maximal effect; as to activation: top concentration of the series differs between compounds). An outline of the steps:
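ER-alpha agonism measured under antagonist challenge: 10.0nM ICI-182,780 (final) plus compound, 15 concentrations, 22hr, VM7Luc4E2 ERE-luciferase cells. Read by luminescence.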

The target in assay [20] is Androgen receptor (Homo sapiens) (UniProt P10275). The assay is described as follows: qHTS assay to identify small molecule agonists of the androgen receptor (AR) signaling pathway in the presence of an antagonist (AID 1259381; calls by dose curve; also: nearly all actives have a fitted effect of over 15% in size). An outline of the steps:
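AR antagonist background: nilutamide 3.0uM final. Cell line: MDA-kb2, MMTV-driven luciferase, responsive to both AR and GR. Exposure 16hr, 37C, no CO2; ONE-Glo luminescence.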

Estrogen receptor beta (Homo sapiens), sequence (Q92731 whole entry, looked up): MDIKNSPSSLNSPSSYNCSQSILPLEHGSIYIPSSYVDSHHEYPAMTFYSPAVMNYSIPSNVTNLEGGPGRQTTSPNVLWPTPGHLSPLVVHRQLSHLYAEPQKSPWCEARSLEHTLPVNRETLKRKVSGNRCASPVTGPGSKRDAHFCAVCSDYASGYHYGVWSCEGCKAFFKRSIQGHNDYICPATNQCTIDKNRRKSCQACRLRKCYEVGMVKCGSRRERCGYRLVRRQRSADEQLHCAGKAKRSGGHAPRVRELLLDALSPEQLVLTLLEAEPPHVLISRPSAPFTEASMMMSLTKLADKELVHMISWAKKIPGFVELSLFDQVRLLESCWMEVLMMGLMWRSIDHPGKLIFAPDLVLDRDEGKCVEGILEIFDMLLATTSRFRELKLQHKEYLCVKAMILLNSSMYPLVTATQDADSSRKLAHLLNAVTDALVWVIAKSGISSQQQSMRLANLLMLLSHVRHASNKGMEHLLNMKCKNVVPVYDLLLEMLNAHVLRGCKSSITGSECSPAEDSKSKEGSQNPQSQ
Estrogen receptor (Homo sapiens), sequence (P03372 whole entry, looked up): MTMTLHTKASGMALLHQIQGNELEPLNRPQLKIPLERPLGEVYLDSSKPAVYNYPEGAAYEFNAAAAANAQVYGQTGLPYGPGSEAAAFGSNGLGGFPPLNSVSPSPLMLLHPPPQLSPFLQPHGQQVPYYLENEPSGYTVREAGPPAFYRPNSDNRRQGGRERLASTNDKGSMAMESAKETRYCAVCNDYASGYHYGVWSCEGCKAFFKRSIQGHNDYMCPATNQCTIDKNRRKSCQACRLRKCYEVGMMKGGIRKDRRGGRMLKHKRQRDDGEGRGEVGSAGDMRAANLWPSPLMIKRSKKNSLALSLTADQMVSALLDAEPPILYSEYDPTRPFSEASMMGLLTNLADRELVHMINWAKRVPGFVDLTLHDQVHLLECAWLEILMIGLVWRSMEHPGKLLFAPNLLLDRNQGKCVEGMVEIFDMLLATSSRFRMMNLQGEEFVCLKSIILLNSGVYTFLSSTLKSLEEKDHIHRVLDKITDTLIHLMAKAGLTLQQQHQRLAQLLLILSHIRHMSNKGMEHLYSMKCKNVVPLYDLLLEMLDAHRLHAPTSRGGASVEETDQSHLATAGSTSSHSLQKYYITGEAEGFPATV
Androgen receptor (Homo sapiens), sequence (P10275 whole entry, looked up): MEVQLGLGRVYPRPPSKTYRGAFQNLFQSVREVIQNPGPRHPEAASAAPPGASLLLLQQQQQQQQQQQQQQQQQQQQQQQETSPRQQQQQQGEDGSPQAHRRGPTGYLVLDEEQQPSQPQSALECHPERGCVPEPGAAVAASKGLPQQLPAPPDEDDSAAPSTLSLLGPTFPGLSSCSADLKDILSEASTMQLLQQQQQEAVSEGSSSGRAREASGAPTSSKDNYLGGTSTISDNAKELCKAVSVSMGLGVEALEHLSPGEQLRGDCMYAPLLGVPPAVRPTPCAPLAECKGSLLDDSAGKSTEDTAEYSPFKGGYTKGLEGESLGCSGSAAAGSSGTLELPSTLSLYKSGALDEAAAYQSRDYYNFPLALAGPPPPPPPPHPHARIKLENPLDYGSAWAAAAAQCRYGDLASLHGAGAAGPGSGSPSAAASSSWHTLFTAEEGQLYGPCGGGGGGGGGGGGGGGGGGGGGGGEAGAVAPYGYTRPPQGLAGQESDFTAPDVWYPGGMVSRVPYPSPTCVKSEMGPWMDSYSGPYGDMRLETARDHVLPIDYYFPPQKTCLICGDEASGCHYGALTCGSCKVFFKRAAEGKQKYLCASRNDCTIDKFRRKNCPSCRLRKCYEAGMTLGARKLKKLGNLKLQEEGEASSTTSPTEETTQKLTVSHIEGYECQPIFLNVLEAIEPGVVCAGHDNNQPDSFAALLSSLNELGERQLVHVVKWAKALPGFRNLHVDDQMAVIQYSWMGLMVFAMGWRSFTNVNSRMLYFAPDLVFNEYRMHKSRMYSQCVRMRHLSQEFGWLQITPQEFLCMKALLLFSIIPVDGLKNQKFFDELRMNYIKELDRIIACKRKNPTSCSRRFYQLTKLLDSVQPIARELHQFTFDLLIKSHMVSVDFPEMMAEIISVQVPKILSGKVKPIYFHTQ

In the case of `CCCCCCC(C)(C)S`, the compound was classed as inactive in [1], in [8], in [9], in assay [17] and in [18]. The Potency result in [2], in assay [3], in [4], in [5], in assay [6] and in [7] was “inactive” in each case. Further, the Potency result in [10], in assay [11], in assay [12], in [13], in assay [14] and in [15] was “inactive” in each case. For the same compound, the Potency entry in assay [16] is “inactive”.

For the compound `NC(=O)NNc1ccccc1`, the compound was classed as inactive in assay [1], in [8], in assay [9], in assay [17] and in assay [18]. The Potency entry in [2], in [3], in [4], in assay [5], in assay [6] and in [7] was “inactive” in each case. Also, the Potency entry in assay [10], in [11], in assay [12], in assay [13] and in [16] was “inactive” throughout.

As for `CCC(C)C=O` (configuration not stated), the outcome in [1], in assay [8], in assay [9], in assay [17] and in assay [18] was inactive. The Potency entry in assay [2], in assay [4], in [6], in [7], in assay [10] and in assay [11] was “inactive” throughout. For the same compound, the Potency entry in assay [12], in assay [13], in [15] and in [16] was “inactive” each time. The Potency was 4.32 µM (active) and inactive in assay [3]; 1.09 µM (active) and inactive in assay [19].

Regarding `CC1=C(CC(=O)O)c2cc(F)ccc2/C1=C\c1ccc(S(C)=O)cc1` (configuration not stated), the compound was called inactive in [1], in assay [8] and in assay [9]. Moreover, the Potency entry in [2], in assay [3], in assay [4], in assay [5], in assay [6] and in assay [7] was “inactive” each time. Further, the Potency result in assay [10], in [11], in assay [12], in assay [13], in assay [14] and in assay [15] was “inactive” throughout. Moreover, the Potency entry in assay [16] was “inactive”.

As for `O=Nc1ccc(O)cc1`, the result in [1], in assay [8], in assay [9], in assay [17] and in assay [18] was inactive. Moreover, the Potency entry in assay [2], in [3], in assay [4], in assay [6], in [20] and in [7] was “inactive” each time. Also, the Potency entry in [19], in assay [13], in assay [14], in assay [15] and in assay [16] was “inactive” throughout. The Potency in assay [5] was 47.4 µM (active) and inactive; in [10], 47.4 µM (active) and inactive.

Consider `O=S(=O)(O)CCS`, for which the result in assay [1], in assay [8], in [9], in assay [17] and in assay [18] was inactive. The Potency result in assay [2], in assay [3], in assay [4], in assay [5], in assay [6] and in [7] was “inactive” throughout. Further, the Potency result in [19], in [10], in assay [11], in [12], in assay [13] and in assay [14] was “inactive” throughout. For the same compound, the Potency entry in assay [16] was “inactive”.

With `CCCCCCCCC`, the compound was called inactive in [1], in assay [8], in [9], in assay [17] and in [18]. The Potency result in [2], in [3], in [4], in assay [5], in assay [6] and in [7] was “inactive” in each case. The Potency entry in assay [19], in [10], in assay [11], in assay [12], in [13] and in [14] was “inactive” throughout. The Potency result in assay [15] and in assay [16] was “inactive” in each case.
